Compound activity (PubChem BioAssay)
Sampled rows, rich in hits. Any-hit rate of the full collection: about 3.6%.
TDP43 rescue: TDP-43 toxicity inhibition in yeast. TDP-43 expressing yeast growth rescue, BacTiter-Glo, 24 h. AID 652104. 410,000 compounds, 1.8% hits. Potency, µM (doses to about 46.1 µM), inactives show at the highest dose growth rescue (activation), usual class: activators; further: % of control where 0% means no effect; nearly all actives have a fitted effect of over 50% in size
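Yeast cells expressing TDP-43 under galactose induction are exposed to compounds for 24 hr at 30 deg C. BacTiter-Glo luminescence measures growth, so protective compounds score as activators.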
FUS suppressor: rescues growth of FUS-expressing yeast; S. cerevisiae FUS-expressing, growth rescue, OD600, 24 h; Potency, µM (top dose mostly 76.6 µM), usual class: activators; 390,000 compounds, 0.24% hits;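 further: plate controls were DMSO vehicle for no effect and reference control for full effect; nearly all actives have a fitted effect of over 55% in size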
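Compound concentration series was pinned onto galactose-induced FUS-expressing yeast seeded at OD 0.005. Plates sat 24hr at 30C; absorbance at 600 nm gave growth. DMSO served as background control.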
ClpP mod: qHTS Assay for Activators of ClpP | 340,000 compounds, 1.9% hits | AID 651965, 2013 | Potency, µM (doses to about 57.5 µM), for the others: at the top dose activity change, negative = active | ATP-dependent Clp protease proteolytic subunit (Bacillus subtilis (strain 168)), P80244 | purified B. subtilis ClpP, FRET peptide cleavage, 20 min; active means well fitted falling curve with a large enough effect; inconclusive means small, poorly fitted or top-dose-only effect; inactive means no such curve, though single readings can be large or run the other way; further: the source files actives as falling curves though it sought activators and does not explain the sign; nearly all actives have a fitted effect of over 65% in size
Target sequence (P80244 whole entry, looked up): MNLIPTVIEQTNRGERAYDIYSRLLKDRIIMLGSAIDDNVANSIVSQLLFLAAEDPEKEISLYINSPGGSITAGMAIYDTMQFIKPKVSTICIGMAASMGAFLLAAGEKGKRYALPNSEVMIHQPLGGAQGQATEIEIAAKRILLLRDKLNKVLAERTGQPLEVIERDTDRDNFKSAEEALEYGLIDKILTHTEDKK
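FRET quenching reversal measured ClpP activation: 10 microg/mL B. subtilis ClpP at pH 8 with the FRET-FV decapeptide, read at 430 nm after 320 nm excitation. The 20-min minus 0-min signal was scaled between DMSO/no-enzyme wells and ADEP (5.8 microM final).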
Mm-Cpn inhibitor: blocks the Methanococcus maripaludis chaperonin Mm-Cpn. purified Mm-Cpn ATPase, ADP Transcreener TR-FRET. 330,000 compounds, 0.031% hits. Potency, µM (highest dose often 76.9 µM), for the others: at the highest dose activity, negative = inhibition, actives largely listed as inhibitors; further: on the % scale 0 is the no-effect control and ±100 the full control effect; nearly all actives have a fitted effect of over 80% in size
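Reaction buffer contained 30 mM Tris pH 7.4, 100 mM KCl, 5 mM MgCl2 and 1 mM DTT. Mm-CPN (25 nM final) hydrolysed 10 uM ATP over 30 min at 37°C; ADP was read by HTRF.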
Abeta yeast res: compounds reversing amyloid beta toxicity in yeast; 410,000 compounds, 0.063% hits; Potency, µM (titrated, usually from 46.1 µM), most hits filed as activators; yeast expressing A-beta42, growth rescue, OD600, 48 h; response scale: 0% DMSO, 100% iron-clioquinol control; further: nearly all actives have a fitted effect of over 55% in size
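Growth rescue measured by 600 nm absorbance after 48 h yeast culture at 30 C with compound. Values normalized between DMSO and an equimolar ferric chloride plus clioquinol control.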
aSyn yeast inh: alpha-synuclein toxicity inhibition in yeast | Yeast expressing alpha-synuclein, growth rescue, BacTiter-Glo, 24 h | Potency, µM (highest dose often 46.1 µM), inactives show at the top dose growth rescue (activation), usual class: activators | 370,000 compounds, 0.14% hits | AID 652106; further: % of control where 0% means no effect; nearly all actives have a fitted effect of over 65% in size
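Readout is rescue of growth in alpha-synuclein-expressing yeast, so inhibitors of toxicity appear as activators. Growth after 24 hr at 30 deg C in galactose medium is quantified by luminescence.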
* hit, by the source's call; i = inactive; u = inconclusive; x = no result given; [ ] = remark or other dose. Unless noted, the call rests on the fitted dose curve; in most records, active means well fitted curve in the direction sought with a large enough effect; inconclusive means small, poorly fitted or top-dose-only effect, or another doubt; inactive means no such curve, though single readings can be large; an effect the other way counts as inactive or inconclusive. Potency means the concentration at half of the fitted maximal effect.

SMILES	TDP43 rescue	FUS suppressor	ClpP mod	Mm-Cpn inhibitor	Abeta yeast res	aSyn yeast inh
N#Cc1ccc(C(=O)N2CCN(c3nc4ccc(F)cc4s3)CC2)cc1	u	i	-2%	x	i	x
CC(C)(O)[C@H]1O[C@H]2CC[C@@]3(C)[C@@](O)(CC[C@H]4Cc5c([nH]c6ccccc56)[C@@]43C)C2=CC1=O	22µM*	u	1%	0%	u	3%
c1ccc(C(c2ccccc2)N2CCN(c3ccc4ccccc4n3)CC2)cc1	-6%	i	18µM*	1%	i	-11%
O=C(c1ccco1)c1cn(Cc2ccccc2Cl)c2ccccc12	u	i	-17%	-3%	i	3%
CCCCCCCCC(c1nc2cc(C)c(C)cc2[nH]1)n1c(=O)c(-c2ccccc2Br)nc2ccccc21 (stereo not given)	-12%	i	-18%	x	i	u
COc1ccc2c(c1)NP(=S)(Oc1ccccc1)N2 (stereo not given)	26%	i	-3%	-2%	i	5%
CCc1c(C)c2ccc(OCC(N)=O)cc2oc1=O	22%	i	6.3µM*	0%	i	-2%
O=C1NCCOC(=O)[C@@H](Cc2ccc(F)cc2)CC/C=C/C[C@@H]1CC(=O)N(CCO)Cc1ccccc1	22%	u	-1%	-3%	i	1%
CCC(=O)c1cn(Cc2ccccc2)c2ccccc12	8.9µM*	i	0%	1%	i	4%
Cc1ccc([C@H]2C[C@@H](O)[C@H](n3cc(COC(=O)c4ccccc4)nn3)CN2CC2CCCCC2)cc1	u	i	-1%	x	i	7%
Nc1cccc2c1Cc1cc([N+](=O)[O-])ccc1-2	u	i	28µM*	x	i	1%
O=C1NC(=O)C(=Cc2ccccc2Oc2ccc(F)cc2)C(=O)N1	-13%	i	x	0%	i	-4%
COc1ccccc1N=Nc1ccc(N)c(C)c1	u	i	-2%	-1%	i	-7%
CCC(C)OC(=O)c1c(N)n(Cc2cccs2)c2nc3ccccc3nc12 (stereo not given)	10%	i	14µM*	0%	i	-3%
CCCCn1c(O)c(C(C)=NCc2ccc(F)cc2)c(=O)[nH]c1=O	20%	i	0%	-1%	i	-5%
COc1ccc(OC)c(/C=N/OC(=O)Nc2ccc(Cl)cc2)c1	18µM*	i	5%	2%	i	-15%
Cc1ccc2c(c1)NP(=S)(Oc1ccccc1)N2 (stereo not given)	35µM*	i	2%	x	i	u
CCC12CN3CC(CC)(CN(C1)C3c1cccnc1)C2=O (stereo not given)	6%	i	1%	1%	i	2%
CC(=O)c1ccc(NC(=O)c2cc(CC(C)C)on2)cc1	u	i	-7%	-3%	i	-11%
CCCCn1c(O)c(C(CC)=NCc2ccc(F)cc2)c(=O)[nH]c1=O	22µM*	u	-1%	1%	i	5%
COC(=O)C1=C(c2cccc(OCc3ccccc3)c2)C[C@@H]2CC[C@H]1N2C(=O)NCc1ccc(F)cc1	23%	u	1%	0%	i	-13%
COc1ccc(-c2cc(C(=O)N3CCN(c4ccccc4OC)CC3)c3cc(C(C)C)ccc3n2)cc1	u	i	u	x	i	x
C[C@@H]1CN([C@H](C)CO)C(=O)c2c(c3ccccc3n2C)-c2ccccc2CO[C@H]1CN(C)Cc1ccc(-c2ccccc2)cc1	3%	u	u	x	i	-11%
CCCNc1nc(-c2cc(C(=O)Nc3ccccc3)on2)cc(C(C)C)n1	18µM*	i	-24%	x	i	13µM*
COc1nnc(-c2ccc(N3CCCCC3)c(NC(=O)c3ccccc3)c2)c2ccccc12	u	i	-1%	x	i	x
